Bioassay records from PubChem BioAssay.
NLRP3 yeast inh = blocks the NALP3 inflammasome reconstituted in yeast; inhibition, % at 10 µM; 0.39% of 330,000 active; Yeast reconstituted NLRP3/ASC/caspase-1, beta-gal luminescence, 24 h;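 active = inhibition of 50% or more; inactive = inhibition below 50%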;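 also: plate controls were induced DMSO wells for no effect and uninduced yeast grown without galactose for full effect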
SKKanGAS inh = inhibitors of SKKanGAS S. pyogenes growth in kanamycin (SK-promoter or general growth effect); BacTiter-Glo, 6 h; inhibition, % at 7.5 µM; 1.3% of 300,000 active; AID 1662;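 active = mean replicate score, as percent of positive control median, at least 50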;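 also: strain carries kanamycin resistance gene driven by streptokinase promoter and grows in 40 µg/ml kanamycin; loss of luminescence reflects streptokinase promoter inhibition or plain growth inhibition; 0% = median of DMSO wells and 100% = positive control at its reference dose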
tim10-1 inh = tim10-1 yeast growth inhibition | 2.2% of 330,000 active | S. cerevisiae tim10-1 ts strain growth, BacTiter-Glo, 24 h | inhibition, % at 20 µM | AID 463190;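 active = inhibition of at least 40%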;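 also: mutant grown at 25 °C; 0% = DMSO wells with yeast and 100% = wells holding no yeast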
tim23-1 inh = inhibits growth of tim23-1 mutant yeast; S. cerevisiae tim23-1 growth, BacTiter-Glo luminescence, 24 h; inhibition, % at 20 µM; 1.3% of 330,000 active;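 active = growth inhibition of the mutant yeast at or above 50%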;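 also: temperature-sensitive mutant grown at 25 °C; plate controls were DMSO-treated mutant yeast for no effect and medium wells lacking yeast for full effect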
TIM10 inh = inhibits growth of TIM10 yeast strain; 1.4% of 330,000 active; inhibition, % at 10 µM; AID 463195; S. cerevisiae TIM10 strain growth, BacTiter-Glo luminescence, 24 h;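 active = inhibition of 40% or more at the single tested concentration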;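 also: wild-type TIM10 isogenic control strain grown at permissive 25 °C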
tim10-1 confirm = confirmation of tim10-1 mutant yeast growth inhibitors. AID 463213. shares compounds with tim10-1 inh. inhibition, % at 20 µM. S. cerevisiae tim10-1 ts strain growth, BacTiter-Glo, 24 h. 56% of 7,400 active;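 active = inhibition of yeast growth at or above a set limit in either of two repeat tests at 20 µM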;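 also: tim10-1 mutant grown at permissive 25 °C to find synthetic lethal compounds; 0% = DMSO yeast wells and 100% = medium wells without yeast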
* = called active by the depositor; ? = inconclusive; . = no result given. Only some compounds are listed: those with a hit (about 4.6% of all), similar ones and a draw of the others.

SMILES	NLRP3 yeast inh	SKKanGAS inh	tim10-1 inh	tim23-1 inh	TIM10 inh	tim10-1 confirm
CCOC(=O)CSc1nnc(-c2ccoc2C)n1-c1ccc(C)cc1	3	-5	28	25	8	.
CC[C@@]1(C(=O)OC)N[C@H](CN(C)S(=O)(=O)c2ccc(OC(F)(F)F)cc2)[C@@H]2C(=O)N(C)C(=O)[C@@H]21	-2	.	-6	-2	15	.
CC(C)c1ccc(NC(=O)Nc2cc3sccc3n2C)cc1	25	0	42*	28	18	11
CC1CCN(C(=S)NC(=O)c2cccc([N+](=O)[O-])c2)CC1	20	21	29	24	19	.
CC1(C)CC(NC(=O)c2cc(S(=O)(=O)N3CCCCC3)ccc2Cl)CC(C)(C)N1	1	18	-17	-11	-10	.
O=C(Cc1csc(Nc2nc(=S)[nH]c3ccccc23)n1)NCc1ccccc1Cl	14	-2	29	4	3	.
COc1ccccc1NC1CCCCC1NS(=O)(=O)c1ccc(C)cc1 (configuration not stated)	-5	10	48*	38	7	-9
Cc1cccc(Oc2coc3cc(OC(=O)c4cncc(Br)c4)ccc3c2=O)c1	13	-3	8	10	18	.
O=C(NCC1CCCCC1)c1cccc([N+](=O)[O-])c1	28	-5	3	21	-8	.
Cc1nc2ccc(NS(=O)(=O)c3ccc(F)c(C)c3)cc2[nH]1	16	-4	-8	-17	-8	.
Cc1sc2nc(CN3CCOCC3)nc(Oc3ccc(NC(=O)c4ccco4)cc3)c2c1C	16	9	48*	33	18	23
c1coc(C2Nc3cccc4cccc(c34)N2)c1	12	9	41*	45	38	35*
Cc1ccc(N2CSC3=C(C#N)C(c4cccs4)CC(=O)N3C2)cc1 (configuration not stated)	18	11	40*	16	0	0
COc1ccc(C(=O)/C=C/c2ccccc2)c(O)c1	20	-1	49*	34	40	47*
Cc1onc(-c2ccccc2)c1C(=O)NNC(=O)c1ccccc1Br	9	.	4	14	10	.
CCOC1(OCC)C(c2ccc(N)cc2)C(C#N)(C#N)C1(OCC)OCC (configuration not stated)	-6	-6	42*	44	39	28
O=c1oc(-c2ccc([N+](=O)[O-])cc2)nc2ccccc12	9	3	1	11	29	.
CC(C)Oc1ccc(Cl)cc1Nc1nc(NCCO)nc(N2CCCC2)n1	22	10	41*	40	14	8
Cc1cccc(NC(=O)CN2C(=O)S/C(=C\c3ccc(-c4cccc(C(=O)O)c4C)o3)C2=O)c1	23	?	25	17	9	.
O=C(CSc1nc2ccccc2[nH]1)c1ccccc1F	14	-7	21	21	10	.
CC(=O)Cc1cc(O)c2ccccc2c1OC(=O)c1ccccc1	2	-10	43*	48	27	38*
CCN1/C(=C\C=C(C(C)=O)C(C)=O)Sc2ccccc21	28	-5	7	8	20	.
COc1cc(/C=N/O)ccc1Oc1ccc([N+](=O)[O-])cc1[N+](=O)[O-]	1	0	44*	35	25	38*
COc1ccc2nc(NC(=O)c3cc(C)oc3C)sc2c1	9	10	30	34	28	.
COc1ccc(CNC(=O)CSc2n[nH]c(C)c2[N+](=O)[O-])cc1	5	-17	10	8	-18	.
SMILES	NLRP3 yeast inh	SKKanGAS inh	tim10-1 inh	tim23-1 inh	TIM10 inh	tim10-1 confirm
COc1cccc(-n2c(SCC(N)=O)nnc2-c2c[nH]c3ccccc23)c1	4	-2	0	-1	-10	.
S=C(NCC1CCCO1)N1CCN(c2nc(-c3ccccc3)cs2)CC1 (configuration not stated)	0	-9	53*	30	7	29
N/C(=N\OC(=O)c1cccc([N+](=O)[O-])c1)c1ccccn1	19	16	42*	23	31	12
O=C(Nc1ncccc1O)c1cccc(S(=O)(=O)N2CCc3ccccc32)c1	6	2	33	32	24	.
CN(C)C(=O)CCc1ccc2c3c([nH]c2c1)[C@]1(CCc2ccccc2)[C@@H](C(=O)N2CCCCC2)C[C@H](CC(=O)NCCCn2ccnc2)C(=O)N1CC3	.	.	16	37	-5	.
CC(Cc1c[nH]c2ccccc12)C(=O)N1CCN(c2ccccc2F)CC1 (configuration not stated)	9	-2	97*	17	3	19
